Results filed as inconclusive are left out. The source made the active and inactive calls. Calls come from the whole dose curve. Non-standard residues stand in square brackets, D forms with d. Residues, ends and D or L forms follow the SMILES beside them. ξ: configuration not given here. ξL = CC(C)CC(N)C(=O)O
Assay: qHTS for inhibitors of Rabies Virus screened against the NCATS CANVASS Library (AID 1347402); note: 0% is about no effect
Conditions: Rabies virus infection cell assay; series mostly up to 45.9 µM; activity change, negative = inhibition: at the top concentration

SMILES | activity change, negative = inhibition | outcome
CO[C@@H]1[C@H](O)[C@@H](C)O[C@@H](OC[C@@H]2C(C)OC(=O)/C=C/[C@H](C)C(O[C@@H]3O[C@H](C)CC4(OC(=O)O[C@@H]4C)C3O)[C@@H](C)CC(C)C(=O)/C=C/[C@H]3OC23)[C@@H]1OC (some centres undefined) | -12.7% (inactive) | –
COC1C(O)C(OC(N)=O)C(Oc2ccc3c(O)c(NC(=O)c4ccc(O)c(CC=C(C)C)c4)c(=O)oc3c2C)OC1(C)C (centres undefined) | 5.89% (inactive) | –
O=Cc1ccc2n1C[C@@]1(C[C@H](O)[C@@H](CO)O1)OC2 | 4.33% (inactive) | –
C=C1C[C@@]23C=CC(=O)[C@@](C)(CCC(=O)Nc4c(OC5O[C@H](CO)[C@@H](O)[C@H](O)[C@H]5O)ccc(C(=O)O)c4O)C2C[C@@H]1CC3 (some centres undefined) | 7.66% (inactive) | –
C/C=C/c1cc(OC)c2c(c1)[C@@H](C)[C@H](c1ccc(O)c(OC)c1)O2 | -6.82% (inactive) | –
CC(=O)NC[C@@H]1O[C@H](CC/C=C(C)/C(C)=C/C=O)[C@H](C)C[C@H]1O | 5.68% (inactive) | –
C[C@@]12C[C@@H](C[C@@H]3C(=O)O[C@@H](c4ccoc4)[C@H](OC(=O)c4ccccc4)[C@@H]31)OC2=O | -29.9% (inactive) | –
C[C@@H](CCC[C@]1(C)C(=O)C=C[C@]23C[C@H]4C[C@H](O[C@@]4(C)C2)C31)C(=O)N[C@@H](CO)C(=O)O (some centres undefined) | 15.6% (inactive) | –
CN1CCc2cc3c(c4c2C1(C)C(=O)c1cc(O)ccc1-4)OCO3 (centres undefined) | -17.4% (inactive) | –
CO[C@H]1/C=C/CC[C@@H](S[C@@H]2O[C@H](CO)[C@@H](O)[C@H](O)[C@H]2O)CC(=O)O[C@@H](/C(C)=C/[C@H](C)C(=O)CCCC2CC(=O)NC(=O)C2)[C@@H](C)[C@@H]1O | -23.8% [at 0.021 µM] (inactive) | –
C/C=C1/C2=CCCN3C(=O)O[C@H]([C@H]1O)[C@H]23 | -7.1% (inactive) | –
CO[C@@H]1[C@H](O)[C@@H](C)O[C@@H](OC[C@@H]2C(C)OC(=O)/C=C/[C@H](C)C(O[C@@H]3O[C@H](C)CC4(OC(=O)O[C@@H]4C)C3O)[C@@H](C)CC(C)C(=O)CC[C@H]3OC23)[C@@H]1OC (some centres undefined) | -1.19% (inactive) | –
CC(=O)O[C@H]1C[C@@]2(C)[C@@H](CC[C@H]3[C@@]4(C)C=CC(=O)[C@@H](C)[C@@H]4[C@H](OC(C)=O)C(=O)[C@@]32C)/C1=C(\CCC=C(C)C)C(=O)O | -0.717% (inactive) | –
CC1C(=O)C23CCC1C[C@@]21O[C@H]2C(C)(C)C=CC(=O)[C@@]23COC1=O (some centres undefined) | -2.78% (inactive) | –
CC1(C)CC[C@]2(CO)CC[C@]3(C)C(=CCC4[C@@]5(C)CC[C@H](O)C(C)(C)C5CC[C@]43C)C2C1 (some centres undefined) | 0.666% (inactive) | –
C[C@@]12CCC[C@@](C)(C(=O)OP(=O)(O)OC[C@H]3O[C@@H](n4cnc5c(N)ncnc54)[C@H](O)[C@@H]3O)[C@H]1C[C@@H](O)[C@@]13C[C@@H](CC[C@@H]21)[C@](C)(O)C3 | -14.5% (inactive) | –
C[n+]1cc2cc(C(N)=O)[nH]c3c(=N)c(Cl)c(N)c1c23 | -11.6% (inactive) | –
COc1c(O)cc2oc(-c3ccccc3)cc(=O)c2c1O | -20.1% (inactive) | –
C[C@@H]1O[C@@H](O[C@@H]2[C@@H](O)[C@H](O[C@@H]3[C@@H](O)[C@@H](O)C(O[C@H]4[C@H](OC(=O)[C@]56CCC(C)(C)C[C@H]5C5=CCC7[C@@]8(C)C[C@H](O)[C@H](O[C@@H]9C[C@H](CO)[C@@H](O)[C@H](O)[C@H]9O)[C@@](C)(CO)C8[C@H](O)C[C@@]7(C)[C@]5(C)CC6)OC[C@H](O)[C@@H]4O)O[C@H]3C)OC[C@H]2O)[C@H](O)[C@H](O)[C@H]1O (some centres undefined) | 1.36% [at 27.4 µM] (inactive) | –
CC(C)(Br)[C@@H](Cl)C[C@H](Br)[C@](C)(Cl)/C=C/Br | -28.5% (inactive) | –

SMILES | activity change, negative = inhibition | outcome
COc1ccc(-c2oc3cc(OC)cc(OC)c3c(=O)c2O)cc1 | -23.3% (inactive) | –
Oc1ccc([C@H]2Oc3ccc(/C=C/c4cc(O)cc(O)c4)cc3C2c2cc(O)cc(O)c2)cc1 (some centres undefined) | 8.64% (inactive) | –
COc1cc2ccc(=O)oc2c(O)c1O[C@@H]1O[C@H](CO)[C@@H](O)[C@H](O)[C@H]1O | 7.6% [at 27.4 µM] (inactive) | –
Cc1cc(O)cc2oc(C[C@H](C)O)cc(=O)c12 | -15.3% (inactive) | –
C[C@@]12CCC[C@@](C)(C(=O)O)[C@H]1C[C@@H](O)[C@]13C[C@H]4C[C@H](O[C@@]4(C)C1)[C@@H]23 | 1.5% (inactive) | –
Cc1cc(O)cc2c1C(=O)c1c(O)cc(O)cc1C2=O | 4.13% (inactive) | –
COc1ccc([C@@H]2CC(=O)c3c(cc(O)c(C/C=C(\C)CCC=C(C)C)c3O)O2)cc1 | -26.8% [at 9.14 µM] (inactive) | –
COc1cc2c(cc1OC)[C@@H](c1ccc3c(c1)OCO3)C(C)[C@@H](C)C2=O (some centres undefined) | -22% (inactive) | –
Cc1occ2c1C(=O)c1c(cc(O)c(O)c1O)C2=O | -33.2% (inactive) | –
CC[C@@H](c1cc(OC)c(OC)cc1OC)[C@H](C)[C@@H](/C(C)=C/c1cc(OC)c(OC)cc1OC)c1cc(OC)c(OC)cc1OC | – | inactive
O=Cc1ccc2n1C[C@]1(OC2)O[C@H](CO)[C@@H](O)[C@@H]1O | -12.4% (inactive) | –
COc1cc(O)c2c3c(c(O)cc(C)c13)C(=O)OC2 | -1.84% (inactive) | –
O=Cc1ccc2n1C[C@@]1(C[C@H](O)[C@H](O)CO1)OC2 | 10.3% (inactive) | –
C=C1C(=O)C[C@H]2C[C@@H]1[C@]2(C)CCC=C(C)C | -7.23% (inactive) | –
C[C@@H]1C[C@H]2C[C@]3(CCCCN3C)[C@@H]3C[C@H]2[C@H](C1)N(C)C3 | -24.5% (inactive) | –
CC[C@@H](C)[C@H]1NC(=O)C(CC(C)C)NC(=O)[C@@H](CC(C)C)NC(=O)[C@H](Cc2c[nH]c3ccccc23)NC(=O)CNC(=O)[C@@H](CC(N)=O)NC1=O (stereo partly drawn) (cyclo(GW[dL][ξL][dI][dN])) | -11.9% (inactive) | –
C=C[C@]1(C)CC[C@@H]([C@H](C)C(=O)/C=C/C(C)(C)O)O1 | -10.2% (inactive) | –
COC(=O)c1cccc2oc(-c3cccc4oc(-c5c(C)cccc5O)nc34)nc12 | -35.4% (inactive) | –
COC1C(C)OC(OCC23C[C@@H]4[C@H](C)CC[C@H]4C4(C=O)CC2C=C(C(C)C)C34C(=O)O)[C@@H](O)[C@H]1O (some centres undefined) | 2.68% (inactive) | –

— PubChem BioAssay (NCATS)
